Measured values taken from PubChem BioAssay AID1531 (NMMLSC, 2009).
Among all 290,000 compounds or so, about 3,300 (1.1%) were called active. This excerpt belongs to a sample that is enriched for actives. Unmarked numbers belong to inactive results. Cut-off read from the data, not from the text of the source: active = binding response below about 67% or above about 130%; inconclusive = no clear call, values can overlap the other calls; inactive = in between.

Target: Mitogen-activated protein kinase kinase kinase 2 (Homo sapiens) (UniProt Q9Y2U5)
Assay: modulators of MEK5 binding to wildtype MEKK2, primary screen, biochemical, multiplex bead flow cytometry, Alexa488-MEK5 (AID 1531)
Settings: Alexa488-MEK5 binding to MEKK2 WT, at 10 µM, actives lie on both sides

For `O=C(O)COc1ccccc1/C=C1\C(=O)NC(=O)N(CCC2=CCCCC2)C1=O`, the binding response (% of control) was -4% (active).
`CCCCCCCCCCCCn1ccc(=N)cc1` was tested, and the binding response (% of control) was 173% (active).
With `CNCC(O)c1cc(F)c(OCc2ccccc2)c(OCc2ccccc2)c1F` (stereo not given) the binding response (% of control) was 141% (active).

Compared with `O=C1NC(=O)N(Cc2ccco2)C(=O)/C1=C\c1cccn1CCOc1ccccc1`, `O=C1NC(=O)N(CCc2ccc(F)cc2)C(=O)/C1=C/C=C/c1ccccc1` is lower in binding response (% of control): 110% for the first, 97% for the second.

Going from `CCOP(=S)(OCC)C(O)CCCCCn1c(=O)c(F)cn(C2CCCO2)c1=O` (stereo not given) to `COC(=O)C1=C(c2cc3ccccc3o2)C[C@@H]2CC[C@H]1N2C(=O)NC1CCCCC1`, the binding response (% of control) falls from 106% to 101%.

First: c1ccc(CC2CCCCN2)cc1 (stereo not given)
Second: c1ccc(CCNC2CCCCCC2)cc1
The binding response (% of control) of the first is higher: 107% for the first, 101% for the second.

Compared with `N#Cc1ccc(Cn2cc(C(=O)c3ccco3)c3ccccc32)cc1`, `COC(=O)C1=C(c2cc3ccccc3s2)C[C@@H]2CC[C@H]1N2C(=O)NCc1cccc2ccccc12` is lower in binding response (% of control): 98% for the first, 93% for the second.

`Cc1ccc2c(c1)=C/C(=C\c1c(O)[nH]c(=O)[nH]c1=O)C(=O)N=2` and `COc1ccc(-n2c(O)c(C(C)=Nc3ccc4c(c3)CCC4)c(=O)[nH]c2=O)cc1` are the same in binding response (% of control): 99% for the first, 99% for the second.

First: COC(=O)N1C(c2ccccc2)C1c1ccccc1 (stereo not given)
Second: CN(C)S(=O)(=O)c1cc(C(=O)N2CCC(C(=O)O)(c3ccccc3)CC2)ccc1Cl
The binding response (% of control) of the first is lower: 101% for the first, 106% for the second.
